Results: the supplement of paper PMC7530171
Where a name gives a salt, the structure may show the parent alone. ± gives the standard deviation.

System: THP-1 macrophages infected with Mycobacterium tuberculosis H37Rv
Experiment: intracellular M.tb growth inhibition relative to DMSO (0) and 4 uM bedaquiline (100); higher = stronger inhibition of intracellular bacterial growth
Details: 10 µM; 4 days
Protocol: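 OICR kinase inhibitor library screened in duplicate at 10 uM against THP-1 macrophages (PMA-differentiated) infected with M. tuberculosis H37Rv-pTEC27 (tdTomato RFP), 4 days at 37 C. Rows with complete host cell loss (placeholder inhibition 0, cell loss 100) were removed.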

Row | SMILES | intracellular M.tb growth inhibition
1 | CC[C@H](CO)Nc1nc(NCc2ccccc2)c2ncn(C(C)C)c2n1 [Roscovitine] | -23.1 ± 47%
2 | Cc1cc(Nc2cc(C)c(C#N)c(NC(C)CCCC(C)(C)O)n2)n[nH]1 (stereo not given) [TC-A 2317 hydrochloride] | -257 ± 200%
3 | Nc1[nH]nc2nc3ccccc3nc12 | 0.53 ± 68%
4 | CC#CC(=O)Nc1ccc2ncnc(Nc3cccc(Br)c3)c2c1 | 3.12 ± 4.4%
5 | C#Cc1cccc(Nc2ncnc3cc(OCCOC)c(OCCOC)cc23)c1 [Erlotinib HCl] | -17.4 ± 52%
6 | COc1cc(SC)ccc1C(=O)N1CCC(Cc2ccccc2)CC1 | 41.8 ± 12%
7 | O=c1[nH]nc(Sc2ncc([N+](=O)[O-])s2)n1-c1ccc2c(c1)OCCO2 | -22.3 ± 6%
8 | CS(=O)(=O)N1CCN(Cc2cc3nc(-c4cccc5[nH]ncc45)nc(N4CCOCC4)c3s2)CC1 [GDC-0941 bismesylate] | 56 ± 26%
9 | COc1cc(OC2CCN(C)CC2)ccc1Nc1ncc2c(n1)n(C1CCCC1)c(=O)n2C | -17.7 ± 25%
10 | c1ccc(-c2[nH]ncc2-c2ccnc3ccccc23)nc1 | 2.68 ± 17%
11 | O=C(O)c1ccc2c3c1cccc3c(=O)n1c3ccccc3nc21 [STO-609 acetic acid] | -29.1 ± 36%
12 | COc1cc2ncnc(Nc3ccc(F)c(Cl)c3)c2cc1OCCCN1CCOCC1 [Gefitinib] | 54.4 ± 28%
13 | S=C(NCc1ccc2c(c1)OCO2)N1CCN(c2ncnc3c2oc2ccccc23)CC1 | -35.5 ± 71%
14 | COc1cc(OC)c(/C=C/S(=O)(=O)Cc2ccc(OC)c(NCC(=O)O)c2)c(OC)c1 | -33.5 ± 120%
15 | NC(=O)c1ccc(-c2nc(-c3ccc4c(c3)OCCO4)c(-c3ccccn3)[nH]2)cc1 | -106 ± 81%
16 | COC(=O)c1ccc2c(c1)NC(=O)/C2=C(\Nc1ccc(N(C)C(=O)CN2CCN(C)CC2)cc1)c1ccccc1 | -144 ± 210%
17 | Cc1cc(C(=O)Nc2cc(Nc3ccc4c(/C=C/c5ccccn5)n[nH]c4c3)ccc2F)n(C)n1 | -16.4 ± 71%
18 | Nc1nccc(-c2c(-c3ccc(F)cc3)ncn2C2CCCCC2)n1 | 42.4 ± 13%
19 | Nc1ncnc2nc(-c3ccc(N4CCOCC4)nc3)cc(-c3cccc(Br)c3)c12 [ABT-702 dihydrochloride] | 29.6 ± 24%
20 | Cc1csc(-c2nnc(Nc3ccc(Oc4ncccc4-c4ccnc(N)n4)cc3)c3ccccc23)c1 | 126 ± 190%

Row | SMILES | intracellular M.tb growth inhibition
21 | COc1cc(Oc2ccnc3cc(OC)c(OC)cc23)ccc1NC(=O)NC(C)c1nccs1 (racemic) | -40.9 ± 140%
22 | COc1nccc(-c2c(-c3ccc(F)cc3)ncn2C2CCNCC2)n1 | -58.3 ± 93%
23 | Cc1ccc(NC(=O)c2ccc(CN3CCN(C)CC3)cc2)cc1Nc1nc(-c2cccnc2)cs1 [Masitinib mesylate] | 95.5 ± 1.8%
24 | Cn1cc(-c2ccc3nnc(C(F)(F)c4ccc5ncccc5c4)n3n2)cn1 | -109 ± 120%
25 | CNC(=O)c1ccccc1Sc1ccc2c(/C=C/c3ccccn3)n[nH]c2c1 [Axitinib] | 33.9 ± 1.6%
26 | CC#CC(=O)Nc1cc2c(Nc3ccc(F)c(Cl)c3)ncnc2cn1 | -68.3 ± 97%
27 | Nc1cccc(-c2cc3c(Oc4cccc(O)c4)ncnc3[nH]2)c1 | -14.2 ± 26%
28 | O=c1cc(N2CCOCC2)oc2c1ccc1ccccc12 | 19.8 ± 4.3%
29 | Fc1ccc(Cl)cc1-c1nc(Nc2ccncc2)c2nccnc2n1 | 36.5 ± 10%
30 | COc1cc2ncnc(Nc3ccc(Oc4ccccc4)cc3)c2cc1OC | 41.9 ± 47%
31 | COc1cc2ncnc(-n3nc(-c4ccccn4)nc3N)c2cc1OC | -77 ± 180%
32 | CN1CCN(CCOc2cc(OC3CCOCC3)c3c(Nc4c(Cl)ccc5c4OCO5)ncnc3c2)CC1 | 44.4 ± 16%
33 | CCn1c(-c2nonc2N)nc2cnc(Oc3cccc(NC(=O)c4ccc(OCCN5CCOCC5)cc4)c3)cc21 | 54.4 ± 77%
34 | Cc1cc2c(F)c(Oc3ncnn4cc(OC[C@@H](C)O)c(C)c34)ccc2[nH]1 [Brivanib] | -66.6 ± 160%
35 | Cc1c(NC(=O)OC[C@@H]2COCCN2)cn2ncnc(Nc3ccc4c(cnn4Cc4cccc(F)c4)c3)c12 | 48.3 ± 10%
36 | O=c1c(O)c(-c2ccc(O)c(O)c2)oc2cc(O)cc(O)c12 [Quercetin] | -5.54 ± 46%
37 | c1cc(OCCN2CCCCC2)cc(-c2n[nH]c3ccc(-c4nnc[nH]4)cc23)c1 | -65.3 ± 120%
38 | Cc1[nH]c(/C=C2\C(=O)Nc3ccc(S(=O)(=O)Cc4c(Cl)cccc4Cl)cc32)c(C)c1C(=O)N1CCC[C@@H]1CN1CCCC1 | 51 ± 13%
39 | Cc1cc(Nc2cc(N3CCN(C)CC3)nc(/C=C/c3ccccc3)n2)n[nH]1 | -329 ± 400%
40 | CN1C(=O)C(Cc2c[nH]c3ccccc23)NC1=S (stereo not given) [Necrostatin-1] | -8.08 ± 36%
